Measurements: article PMC4336329 (PLoS ONE, 2015)
Screen size: about 310,000 compounds; about 14,000 (4.5%) showed an effect of 50% or more. Effects have a minus sign here. Only a selection was taken, and strong results are over-represented in it overall.

Target: human ether-à-go-go-related gene (hERG) potassium channel (human, UniProt Q12809)
Experiment: primary screen, population patch clamp on CHO cells stably expressing hERG; higher = less effect of the substance
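Further: peak tail current of the secondary pulse compared with the same well before compound.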

human ether-à-go-go-related gene (hERG) potassium channel, sequence (Q12809 whole entry, looked up): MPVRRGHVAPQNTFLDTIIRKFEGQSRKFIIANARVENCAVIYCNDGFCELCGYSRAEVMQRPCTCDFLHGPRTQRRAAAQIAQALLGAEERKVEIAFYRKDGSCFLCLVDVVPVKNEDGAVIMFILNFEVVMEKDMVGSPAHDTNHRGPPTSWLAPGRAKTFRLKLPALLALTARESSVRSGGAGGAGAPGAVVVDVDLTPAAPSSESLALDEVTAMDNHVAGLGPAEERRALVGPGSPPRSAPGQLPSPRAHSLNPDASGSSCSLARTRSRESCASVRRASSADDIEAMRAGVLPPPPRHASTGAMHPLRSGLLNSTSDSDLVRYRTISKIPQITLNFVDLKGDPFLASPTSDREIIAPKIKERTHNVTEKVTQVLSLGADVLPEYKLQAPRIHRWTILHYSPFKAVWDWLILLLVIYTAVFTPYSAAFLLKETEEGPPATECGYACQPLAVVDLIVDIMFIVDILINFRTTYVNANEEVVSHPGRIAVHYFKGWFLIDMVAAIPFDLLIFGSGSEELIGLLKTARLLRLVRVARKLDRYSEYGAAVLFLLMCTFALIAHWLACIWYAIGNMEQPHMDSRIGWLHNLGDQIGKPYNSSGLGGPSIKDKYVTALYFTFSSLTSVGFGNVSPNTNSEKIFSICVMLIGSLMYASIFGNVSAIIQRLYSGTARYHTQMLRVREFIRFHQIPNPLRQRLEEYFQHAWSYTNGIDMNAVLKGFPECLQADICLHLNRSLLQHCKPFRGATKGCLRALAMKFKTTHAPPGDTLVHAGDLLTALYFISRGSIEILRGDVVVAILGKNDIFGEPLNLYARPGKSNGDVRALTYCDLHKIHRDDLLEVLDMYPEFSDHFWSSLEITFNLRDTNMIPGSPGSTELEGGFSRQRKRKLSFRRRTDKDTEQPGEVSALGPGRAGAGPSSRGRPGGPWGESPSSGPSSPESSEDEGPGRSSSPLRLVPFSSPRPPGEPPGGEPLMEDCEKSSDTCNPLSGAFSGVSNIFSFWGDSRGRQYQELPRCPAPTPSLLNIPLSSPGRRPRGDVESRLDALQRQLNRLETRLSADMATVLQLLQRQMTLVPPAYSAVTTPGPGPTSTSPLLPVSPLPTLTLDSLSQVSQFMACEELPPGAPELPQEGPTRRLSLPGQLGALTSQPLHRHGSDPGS

Structure (SMILES)	hERG current change (%, negative = inhibition) at 10uM [%]
CCOC(=O)C1CCN(CCC(=O)Nc2ccc(F)cc2)CC1	-31
CCn1c(SCC(=O)Nc2oc(-c3ccccc3)c(-c3ccccc3)c2C#N)nnc1-c1ccncc1	-68.2
COc1ccc(NC(=O)N2CCC(n3cnc4ccccc43)CC2)cc1	-28.5
CCN(CC)C(=O)c1cccc(NC(=O)c2ccc3c(=O)n4c(nc3c2)CCC4)c1	-10.7
CCOc1cc(CNCCO)c(Cl)cc1OCC(=O)NCCc1ccccc1	-6.82
COc1ccc(CNc2cc(C)nc3ccc(OC)cc23)cc1	-72.8
CCCc1cc(Nc2cccc(OCC)c2)n2ncnc2n1	-68
CCOCCCNC(=O)COc1ccc(OC)cc1	13.2
CC(=O)N1CCN(c2ccc(NC(=O)c3ccc(N4CCCC4)c([N+](=O)[O-])c3)cc2Cl)CC1	-12.4
O=C(Cn1nnc(-c2ccc(CN3CCOCC3)cc2)n1)NC1CCCCC1	-12.4
CCCCOc1ccc(C(=O)N2CCN(CC(=O)Nc3ccc(C)cc3)CC2)cc1OC	-47.1
Cc1cc(N2CCCC2)nc2ccc(NC(=S)NCCCOC(C)C)cc12	-83.4
COc1cccc(CN2CCNC(=O)C2CC(=O)N(C)CCC2CCOCC2)c1 (stereo not shown)	8.75
COc1cccc(C(=O)C2CCCN(Cc3ccon3)C2)c1 (stereo not shown)	8.72
CCOC(=O)C1(Cc2cccc(F)c2)CCN(Cc2cnn(CC)c2C)CC1	-16.6
Cc1nc([N+](=O)[O-])cn1Cc1cccc2ccccc12	10.2
O=S(=O)(c1ccc2c(c1)OCCO2)N1CCC(c2nc3ccccc3[nH]2)CC1	3.43
CN(C)C(=O)NC(Nc1cccc([N+](=O)[O-])c1)C(Cl)(Cl)Cl (stereo not shown)	-27.1
CCOC(=O)c1nc2cc3n(c(C)c-2c1C)C(C)C(CC)=C3C.Cl (stereo not shown)	-66.7
Cc1nc(N2CCN(c3ccccn3)CC2)c2c(C)c(C(=O)Nc3ccc(Br)cc3C)sc2n1	11.6
Cc1ccc2oc(=O)c3cc(C(=O)NCCCN4C(C)CCCC4C)sc3c2c1 (stereo not shown)	-61.6
CCOC(=O)N1CCN(c2c(N3CCN(c4cc(C)ccc4C)CC3)c(=O)c2=O)CC1	-15.1
C=CCOc1ccccc1CN1CCC(C(=O)Nc2cccc(-c3ccn[nH]3)c2)CC1	-33.9

Structure (SMILES)	hERG current change (%, negative = inhibition) at 10uM [%]
COc1ccc(C2c3ccc4ccccc4c3Oc3ncn(CCCO)c(=N)c32)cc1OC (stereo not shown)	-62.3
CC(C)(Oc1ccc(Cl)cc1)C(=O)N(Cc1ccccc1)c1ccccn1	-7.15
CCOC(=O)c1cnc2c(OC)cccc2c1Oc1ccccc1	3.3
O=C(Cc1cccc(F)c1)N1CCCC(CO)(Cc2ccc(F)cc2F)C1 (stereo not shown)	-9.84
Cc1ccc(OCCCCN2CCc3ccccc3C2)cc1.Cl	-34.9
CC1CCCCN1C(=O)COC(=O)c1cc(-c2cccs2)nn1-c1ccccc1 (stereo not shown)	0.387
COC(=O)c1cccc(C(=O)N2CCC(CO)(CCc3ccccc3)CC2)c1	-13.6
NC(=O)C1CCN(C(=O)CN(C2CCCCC2)S(=O)(=O)c2ccc(F)cc2)CC1	-13.4
O=C(COC(=O)C(Cc1ccccc1)NC(=O)c1ccc(Cl)cc1)c1ccc(Cl)cc1 (stereo not shown)	-27.3
Cn1c(=O)n(C)c2cc([N+](=O)[O-])c(N3CCN(CCO)CC3)cc21	24.9
O=C(NCCN1CCOCC1)C(=O)NCc1ccc2c(c1)OCO2	22.8
Cc1ccc(C)c(-n2cc(CN3CCNC(=O)CC3)c(-c3ccccc3)n2)c1	-43.5
Cc1ccc(NC(=O)Nc2cccc3ccccc23)cc1	19.5
C=CCNC(=O)CN(Cc1ccccc1)S(=O)(=O)c1ccccc1	-4.02
CCCCN(C)C(=O)c1nc2ccccn2c1CN1CCN(c2cnccn2)CC1	-12.4
CCOC(=O)c1ccccc1NC(=O)c1cccc([N+](=O)[O-])c1	12.5
CC1CN(C(=O)/C=C/c2ccccc2[N+](=O)[O-])CC(C)O1 (stereo not shown)	-4.44
CCOC(=O)C1(Cc2cccc(OC)c2)CCN(Cc2cnc(N)nc2)CC1	-28.2
CC(=O)c1ccc(N(CC(=O)NCCc2ccccc2)C(=O)c2csnn2)cc1	-52.4
CCN1CCN(Cc2ccc(NC(=O)c3cc(NC(=O)c4cncc(-c5cccs5)c4)cc(OC)c3)cc2C(F)(F)F)CC1.O=C(O)C(F)(F)F	9.85
CC(=O)Nc1ccc(SC[C@H](c2ccccc2)N2CCN(CCc3ccccc3)CCC2=O)cc1	-75.1
CCOc1cccc(/C=N/Nc2ccc(S(=O)(=O)N(CC)CC)cn2)c1O	6.79
CC1=NN(C(=O)c2ccc(Cn3nc(C)c([N+](=O)[O-])c3C)cc2)C(O)(C(F)(F)F)C1 (stereo not shown)	-28.8

Structure (SMILES)	hERG current change (%, negative = inhibition) at 10uM [%]
CC(C)Sc1cc(N2CCCC2)nc(-c2ccccc2)n1	-5.24
COc1ccc(C(=O)NCC(=O)OCC(=O)c2ccc(Cl)cc2)cc1OC	-58.6
Cn1c(SCc2nc(-c3ccccc3)no2)nnc1-c1ccco1	-18.4
CCCCn1c(=O)[nH]c(=O)c2c1nc(-c1cc(Cl)c(OC)c(OC)c1)n2C	16.2
COc1ccc(C(CNC(=O)C(C)(C)Oc2ccc(Cl)cc2)N2CCCCC2)cc1 (stereo not shown)	-53.8
CCN(CC)S(=O)(=O)c1cccc(NC(=O)c2cncc(Br)c2)c1	-69.9
Cn1cccc1Cc1nnc(SCC(=O)Nc2ccccc2F)n1-c1ccc(F)cc1	-17.4
O=C1NC(=O)N(c2ccccc2)C(=O)/C1=C/c1coc2ccc(O)cc2c1=O	-6.18
O=C(c1ccc(F)cc1)N1CCN(C2=NS(=O)(=O)c3ccccc32)CC1	-15.8
Cc1cc(C)n(-c2nc(NCCCO)c3c4c(sc3n2)CCCC4)n1	-17.9
CC(C)(C)c1nnc(N/N=C/c2ccccc2O)n(N)c1=O	-35
CCOC(=O)Cc1csc(NC(=O)Cc2ccc(Cl)cc2)n1	-15.1
CCCCN(C)CCNC(=O)CN1C(=O)CSc2ccc(S(=O)(=O)N3CCCC3)cc21	-3.28
O=C(Cn1ncc2c(=O)oc3ccccc3c21)N1CCN(C(=O)c2ccco2)CC1	-73.6
O=C(Nc1ccc(F)c(F)c1)c1cccnc1	0.898
Cc1sc2nc(CN3CCCC3)nc(N3CCC(C(N)=O)CC3)c2c1C	-3.64
CCN(CC(=O)Nc1c(F)cccc1F)C(=O)C1CCN(C(=O)c2ccc(F)cc2)CC1	4.59
CC(C)(C)OC(=O)N1CC(O)CC1C(=O)OCC(=O)c1ccccc1 (stereo not shown)	5.86
C[C@H]1CN=C(Nc2ccccc2)N1CCCC1CCCC1	-58.7
CC(CC(=O)N(C)CC(=O)Nc1ccc(N2CCOCC2)cc1)c1ccccc1 (stereo not shown)	-13.3
CCn1c(SCC(=O)NCCc2ccc(F)cc2)nnc1-c1cccs1	-61.9
CC(C)C(=O)Nc1ccccc1C(=O)OCC(=O)c1ccc2c(c1)OCCO2	-10.4
c1ccc(NC2=NCCN2CCC2CCCC2)cc1	-24

Structure (SMILES)	hERG current change (%, negative = inhibition) at 10uM [%]
Cc1ccc(C(=O)Nc2nc3ccccc3c(=O)s2)cc1	15.9
CC1=C(C(=O)Nc2ccccn2)C(c2ccccc2Cl)NC(=S)N1 (stereo not shown)	10.1
COc1ccccc1NC(=O)/C(C#N)=C/c1ccc(OCCN2CCOCC2)c(OC)c1	-6.48
CCCCCC[N+](C)(C)CC/C=C1/c2ccccc2Sc2ccc(Cl)cc21.[Br-]	-75.2
Cc1cc(C(=O)NCC(=O)OCC(=O)NCCc2ccccc2)ccc1[N+](=O)[O-]	-16.9
CCNc1ccc(S(=O)(=O)N(C)C)cc1NCC(=O)Nc1ccc(F)c(Cl)c1	-4.33
CC(=O)NC1=NN(C(C)=O)C(C)(CS(=O)(=O)c2ccc3ccccc3c2)S1 (stereo not shown)	-0.325
Cc1ccc(Cn2cc(/C=C/C(=O)O)c(-c3ccccc3)n2)cc1	6.77
Cc1nc(N2CCN(c3ccccn3)CC2)c2c(C)c(C(=O)Nc3ccc(F)c(Cl)c3)sc2n1	14.2
CCCN(CCC)CCCNC(=S)Nc1ccc2nc(N3CCCC3)cc(C)c2c1	-60.4
Nc1nc(CN2CCN(c3ccc(F)cc3)CC2)nc(N2CCCc3ccccc32)n1	-52.9
CCCNC(=O)c1cc(C)no1	12.6
COc1cc(C(=O)Nc2ccc(Br)cc2C(=O)c2ccccc2)cc(OC)c1OC	12.4
O=c1c2ccccc2oc2ccc(NCCCn3ccnc3)cc12	9.83
COC(=O)CSc1nnc(SCc2ccccc2)s1	7.89
CCOC(=O)N1CCN(C(=O)/C=C/c2ccc(OC)cc2)CC1	-17.8
COc1ccc(CCN(C)C/C=C/c2ccccc2[N+](=O)[O-])cc1OC	-70.8
O=C(CN1CCC(n2nnc3ccccc32)CC1)Nc1ccc2c(c1)CCC2	-39.3
Cc1cccc(-n2ccnc2SCC(=O)Nc2ccc3c(c2)OCCO3)c1	-14
CN(C)CCCn1c(NC(=O)C2CCCCC2)nc2ccccc21	-27.3
Cn1c(=O)c2c(nc(Br)n2CC(=O)c2cccs2)n(C)c1=O	-6.03
Cc1cc(-c2nnc(SCC(=O)Nc3ccccc3F)n2N)n[nH]1	13.8
